Sampled rows, rich in hits. Any-hit rate of the full collection: about 3%.
NLRP3 yeast inh: NALP3 inflammasome inhibitors in reconstituted yeast, primary screen, luminescence, uHTS; hit rate 0.39% among 330,000; Yeast reconstituted NLRP3/ASC/caspase-1, beta-gal luminescence, 24 h; inhibition, % at 10 µM;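 active = inhibition of 50% or more; inactive = inhibition below 50%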
SUMO Mot1 rescue: yeast Mot1-301 growth rescue at high temperature, primary screen, SUMOylation pathway inhibitor project, S. cerevisiae, ATP luminescence, 38.5C; S. cerevisiae Mot1-301 growth rescue; percent above DMSO median, 100 means doubled; growth rescue, % at 18.8 µM; hit rate 1% among 320,000; AID 2716, 2010;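 active = every valid replicate shows activation above 250% relative to neutral control wells; inactive = the rest, any valid replicate at or below 250%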
Bfl-1 A1 inh: caspase 3/7 activation in MEF A1-2A-BIM cells, primary screen, A1 inhibitor project, cell-based, luminescence, HTS; Caspase-Glo 3/7 luminescence, 3 h; percent of clofoctol response, vehicle zero; caspase activation, % (concentration not given with the values); hit rate 0.066% among 330,000; AID 2462, 2010;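 active = over half of replicate activation scores above 10%, or exactly half above 10 with the replicate mean above 10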
CHT allo act: CHT positive allosteric modulators, primary screen, cell-based, membrane potential dye, choline EC20; AID 488977, 2010; B-score at 10 µM; CHT-expressing cells; hits give high values; LV-AA mutant CHT in HEK293 cells; High affinity choline transporter 1 (Homo sapiens), Q9GZV3; hit rate 0.49% among 310,000;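 active = initial fluorescence not abnormally high and integrated response B-score, plate-corrected, over 3 SD above library mean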
Target sequence (Q9GZV3 whole entry, looked up): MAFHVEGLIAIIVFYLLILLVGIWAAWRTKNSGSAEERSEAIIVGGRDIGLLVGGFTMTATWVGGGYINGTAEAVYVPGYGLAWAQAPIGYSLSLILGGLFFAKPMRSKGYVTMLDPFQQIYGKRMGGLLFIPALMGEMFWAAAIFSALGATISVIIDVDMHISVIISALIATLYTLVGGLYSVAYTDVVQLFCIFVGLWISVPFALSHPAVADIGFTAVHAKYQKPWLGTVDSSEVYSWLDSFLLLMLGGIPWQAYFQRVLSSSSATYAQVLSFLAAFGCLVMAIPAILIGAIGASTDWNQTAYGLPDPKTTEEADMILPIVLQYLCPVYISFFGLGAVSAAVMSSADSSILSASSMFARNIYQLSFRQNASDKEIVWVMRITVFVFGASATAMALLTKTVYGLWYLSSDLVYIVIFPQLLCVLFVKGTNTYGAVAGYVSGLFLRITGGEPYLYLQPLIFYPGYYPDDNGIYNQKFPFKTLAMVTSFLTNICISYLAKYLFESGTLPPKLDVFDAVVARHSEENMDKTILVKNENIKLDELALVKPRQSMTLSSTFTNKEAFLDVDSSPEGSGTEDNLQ
NALP1 inh: NALP1 inflammasome inhibitors in reconstituted yeast, colorimetric, S. cerevisiae, triplicate retest; S. cerevisiae NALP1/ASC/caspase-1 growth, X-gal OD620, 72 h; inhibition, % at 10 µM; hit rate 0.61% among 280,000; in the data active = inhibition mostly above about 24%, no sharp cut-off; inactive = mostly below about 32%
CHT block: inhibitors of human choline transporter CHT | B-score at 10 µM | hit rate 0.86% among 310,000 | High affinity choline transporter 1 (Homo sapiens), Q9GZV3 | CHT-expressing cells, membrane potential dye, choline response; hits give low values;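 active = B-score over 3 SD under the library average, and starting fluorescence ratio not unusually high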;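 also: choline stimulus applied at its EC90 after an EC20 pre-addition; B-score computed on integrated fluorescence ratio after choline addition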
CHT inh conf: CHT inhibitors, confirmation, cell-based, membrane potential dye, duplicate; hit rate 70% among 2,400; shares compounds with CHT block; CHT-expressing cells, choline membrane potential dye; LV-to-AA substituted CHT, HEK293 cells; CHT activity remaining % of control (hits give low values), % at 10 µM;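 active = choline transporter activity left, mean of duplicates at 10 µM, below buffer-only control mean minus 3 SD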;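 also: depolarization triggered by choline at its EC90 following an EC20 pre-addition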
HEK293 MPD ctr: membrane potential effects in parental HEK293, counter-screen for CHT inhibitor project, cell-based, membrane potential dye | shares compounds with CHT block | choline response; active = decrease or increase beyond buffer ±3SD | membrane potential ratio readout (active if shifted either direction beyond buffer ±3SD; no single direction) at 10 µM | hit rate 4% among 2,400 | AID 493222, 2011;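 also: parental cells lack the transporter so any hit is non-specific; ratio is peak minus trough fluorescence over baseline after EC90 choline challenge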
Large screens that a line does not name were inactive (follow-up assays come after a bar, where shown).

CCCCC1C(=O)CC[C@H]2[C@@H]1CC(=O)[C@@H]2C/C=C\CCCC(=O)O (some centres not stated)	CHT block -5.5 | CHT inh conf 34% | HEK293 MPD ctr inactive
CCc1ccc(N(C(=O)c2csnn2)C(C(=O)NC(C)(C)CC)c2cccnc2)cc1 (configuration not stated)	CHT block -5.1 | CHT inh conf inactive | HEK293 MPD ctr inactive
CCCn1c(=O)c(C(=O)Nc2ccccc2)c(O)c2ccccc21	Bfl-1 A1 inh inconclusive
CCC(C)(C)NC(=O)C(c1ccccc1F)N(Cc1ccco1)C(=O)c1csnn1 (configuration not stated)	CHT block -5 | CHT inh conf inactive | HEK293 MPD ctr inactive
CCC(C)c1ccccc1N1CC(C(=O)N(C)CC(=O)Nc2cccc(F)c2)CC1=O (configuration not stated)	none (no result: NALP1 inh)
CCc1ccccc1NC(=O)C1CC(c2ccc(OC)cc2)=NO1 (configuration not stated)	CHT block -6.35 | CHT inh conf 48.3% | HEK293 MPD ctr inactive
COc1cc(/C=C2/C(=O)ON=C2c2ccccc2)ccc1O	CHT block -6.7 | CHT inh conf 37% | HEK293 MPD ctr inactive
Cc1cccc(C)c1NC(=O)CN(C)C(=O)COc1cccc2c1OC(C)(C)C2	none (no result: NALP1 inh)
OC(CN1C2=NCCCN2c2ccccc21)c1ccc2c(c1)OCO2 (configuration not stated)	none
COc1ccccc1NC(=S)N=Nc1c(O)[nH]c2ccc(Br)cc12	none
CCC(C)(C)NC(=O)C(c1ccccn1)N(C(=O)c1csnn1)c1ccc(C)cc1 (configuration not stated)	CHT block -5.2 | CHT inh conf inactive | HEK293 MPD ctr inactive
COc1ccc(N2CC(C(=O)Nc3c4c(nn3-c3ccccc3)CS(=O)(=O)C4)CC2=O)cc1 (configuration not stated)	none
CCOC(=O)c1cccc(Nc2ncnc3ccccc23)c1	CHT block -8.18 | CHT inh conf 24.9% | HEK293 MPD ctr inactive
Cc1cc(C)c(S(=O)(=O)N2CCCCC2CCNC(=O)C(=O)NC2CC2)c(C)c1 (configuration not stated)	none (no result: NALP1 inh)
O=C(O)CC(NC(=O)C1c2ccccc2Oc2ccccc21)c1ccc(OC2CCCC2)cc1 (configuration not stated)	CHT block -5.2 | CHT inh conf inactive | HEK293 MPD ctr inactive
COC(=O)[C@@H](NC(=O)Nc1ccc(C(C)=O)cc1)C(C)C	none
Cc1cccc(N2CCN(C(=O)c3ccc(CNc4c(N5CCC(C)CC5)c(=O)c4=O)cc3)CC2C)c1 (configuration not stated)	CHT block -5.42 | CHT inh conf 70.0% | HEK293 MPD ctr inactive
CCOC(=O)N1CCC(NC(=O)CSCc2cnn(-c3ccccc3)c2-n2cccc2)CC1	CHT block -7.34 | CHT inh conf inactive | HEK293 MPD ctr inactive
C=C(C)CSc1nnc(CCCCCNC(=O)OC(C)(C)C)o1	CHT block -6 (no result: NALP1 inh) | CHT inh conf 68% | HEK293 MPD ctr inactive
O=C(Nc1ccccn1)c1cccs1	none
Cc1nn2c(N3CCN(C)CC3)c3c(nc2c1-c1ccccc1)CCCC3	CHT block -9.6 | CHT inh conf 31.7% | HEK293 MPD ctr inactive
CC1CCN(CC(=O)Nc2cccc(C(=O)Nc3cccc(C(F)(F)F)c3)c2)CC1	CHT block -6.38 | CHT inh conf 44.1% | HEK293 MPD ctr inactive
Nc1ncnc2c1ncn2[C@@H]1O[C@H](CO)[C@@H](O)[C@H]1O	CHT block -6 | CHT inh conf 30% | HEK293 MPD ctr inactive
COc1cc(O)c(C(CC(=O)N2CCN(c3ccccc3)CC2)c2ccc(N(C)C)cc2)c(OC)c1 (configuration not stated)	CHT block -10.5 | CHT inh conf inactive | HEK293 MPD ctr inactive
O=C(Nc1ccccc1Br)C1CCCN1S(=O)(=O)c1cccc2nsnc12 (configuration not stated)	CHT block -7.9 (no result: SUMO Mot1 rescue, Bfl-1 A1 inh) | CHT inh conf 22.9% | HEK293 MPD ctr inactive
COc1ccc(C(=O)NC(=S)Nc2ccc3oc(=O)ccc3c2)cc1[N+](=O)[O-]	none
Cc1ccccc1C(=O)c1cccn1CC(=O)NC(C)c1ccccc1 (configuration not stated)	CHT block -6.8 | CHT inh conf 35% | HEK293 MPD ctr inactive
O=C(O)c1ccc2c(c1)N(Cc1ccc(F)cc1)C(=O)c1ccccc1S2	CHT block -5.2 | CHT inh conf 64% | HEK293 MPD ctr inactive
C/C(=N\OCC(=O)Nc1ccccc1C(=O)O)c1cccs1	CHT block -6.2 | CHT inh conf 44% | HEK293 MPD ctr inactive
O=C(Nc1ccncc1)c1cccc(S(=O)(=O)N2CCCC2)c1	none
O=C(Cn1cc(C(F)(F)F)cc(Cl)c1=O)NC1CCS(=O)(=O)C1 (configuration not stated)	none (no result: CHT allo act, NALP1 inh, CHT block)
COC(=O)c1[nH]c2cc(C)ccc2c1NC(=O)CN1CCOCC1	none
O=C(CSc1nccn1-c1ccc(F)cc1)NCc1ccc(F)cc1	CHT block -5.3 | CHT inh conf 53% | HEK293 MPD ctr inactive
COc1ccc(CCNc2nc(-c3ccncc3)cs2)cc1OC	none (no result: NALP1 inh)
COc1ccc(CNCc2c(O)c(Cl)cc3c(C)c(C)c(=O)oc23)c(OC)c1	none
C=CCSc1nnc(-c2ccncc2)n1-c1ccc(OCC)cc1	CHT block -5.5 | CHT inh conf 59% | HEK293 MPD ctr -8.4
Cc1c(NCc2cc(Cl)ccc2O)c(=O)n(-c2ccccc2)n1C	none
O=C1c2ccc(Br)cc2C(=O)N1c1ccc(Cl)cn1	none
Cc1cccc(C)c1N/C=C/c1onc(C)c1[N+](=O)[O-]	none
O=C1OC[C@H](Cc2ccc3c(c2)OCO3)/C1=C\c1ccc2c(c1)OCO2	none (no result: NALP1 inh)
Cc1cc2c(cc(C(=O)N3CCC(C(=O)NC4CCCC4)CC3)n2Cc2c(F)cccc2Cl)o1	CHT block -6.6 | CHT inh conf inactive | HEK293 MPD ctr inactive
CCCc1cc2c(=O)c(-c3cscn3)c(C(=O)OCC)oc2cc1O	CHT block -5.8 | CHT inh conf 28% | HEK293 MPD ctr inactive
COC(=O)CN1C(=O)COc2ccc(S(=O)(=O)NCc3ccc(Cl)cc3)cc21	CHT block -6.1 | CHT inh conf inactive | HEK293 MPD ctr inactive
Clc1cccc(-c2csc(Nc3cccnc3)n2)c1	none

Screening data (PubChem)
